Screening data (PubChem)
Pin1 inhibitor – inhibitors of human Pin1. Potency, µM (series often up to 115 µM), for the others: top-dose activity, negative = inhibition, hits mostly inhibitors. 0.009% of 390,000 active. Q13526. Pin1 FP peptide displacement, HiFluor488, 10 min; active means well fitted inhibition curve with a large enough effect in the polarisation, with a control signal flat, not every such curve was filed as active; inconclusive means small, poorly fitted or top-dose-only effect, or effect the other way, or a change in a side signal; inactive means no such curve, though single readings can be large or run the other way; the % refers to the polarisation; further: potency means the concentration at half of the fitted maximal effect; on the % scale 0 is the no-effect control and ±100 the full control effect
Target sequence (Q13526 whole entry, looked up): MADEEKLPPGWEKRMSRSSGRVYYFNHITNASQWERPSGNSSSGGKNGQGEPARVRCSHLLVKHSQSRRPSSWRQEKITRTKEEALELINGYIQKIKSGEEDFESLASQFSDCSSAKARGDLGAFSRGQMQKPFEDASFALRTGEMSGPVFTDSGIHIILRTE
Glioma ERSR ind – inducers of ER stress response in human glioma cells; U87-MG GRP78 promoter luciferase reporter, 16 h; Potency, µM, for inactives: at the highest dose activation, hits mostly activators; 0.02% of 420,000 active; AID 602332; further: potency means the concentration at half of the fitted maximal effect; series mostly up to about 76 µM; % of control where 0% means no effect; nearly all actives have a fitted effect of over 35% in size
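Stably transfected U87-MG human glioma cells carrying a GRP78-based luminescent sensor were seeded at 1000 cells/well, pin-dosed with compounds and incubated 16 h. Luciferase reagent was then added, and end-point luminescence was read after 10 min at room temperature.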
PI5P4K alpha inh – blocks human PI5P4K alpha kinase activity. P48426. PI5P4Kalpha enzyme, ADP-Glo luminescence, 60 min; active compounds read low. max response, %. 1.2% of 330,000 active; active means max response of -50% or lower; inconclusive means between -30% and -50%; inactive means -30% or higher; further: value at the top dose of about 77 µM; on the % scale 0 is the no-effect control and ±100 the full control effect
Target sequence (P48426 whole entry, looked up): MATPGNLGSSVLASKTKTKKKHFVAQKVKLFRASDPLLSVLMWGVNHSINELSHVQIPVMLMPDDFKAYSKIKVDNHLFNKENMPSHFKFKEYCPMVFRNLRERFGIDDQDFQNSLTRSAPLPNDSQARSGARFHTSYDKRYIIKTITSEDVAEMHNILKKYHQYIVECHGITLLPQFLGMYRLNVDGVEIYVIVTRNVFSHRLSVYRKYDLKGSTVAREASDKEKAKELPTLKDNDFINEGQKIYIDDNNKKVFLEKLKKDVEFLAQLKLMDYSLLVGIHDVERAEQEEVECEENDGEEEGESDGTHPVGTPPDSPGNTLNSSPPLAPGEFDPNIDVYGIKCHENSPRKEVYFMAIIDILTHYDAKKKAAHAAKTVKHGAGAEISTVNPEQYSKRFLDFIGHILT
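Enzyme plus substrate dispensed, test compounds pinned in, then ATP (5 microM final) added. After 60 min at RT, ADP-Glo reagent 1 for 45 min and reagent 2 for 30 min preceded luminescence imaging.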
FEN1 inh-1 – human FEN1 inhibition; P39748; Recombinant FEN1 flap cleavage, fluorescence, 15 min; Potency, µM (series often up to 114 µM), without a hit: top-dose activity change, negative = inhibition, actives largely listed as inhibitors; 0.35% of 390,000 active; AID 588795; further: potency means the concentration at half of the fitted maximal effect; on the % scale 0 is the no-effect control and ±100 the full control effect; nearly all actives have a fitted effect of over 65% in size
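Reaction started by adding substrate (50 nM final) to 10 nM enzyme after 15 min room-temperature compound preincubation. Reads at 0 and 15 min, with data normalized and fitted to a four-parameter Hill equation.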
WRN inhibitor – WRN helicase (human) inhibition | Q14191 | WRN helicase unwinding, fluorescent forked duplex, kinetic | Potency, µM (doses to about 114 µM), for the others: at the highest dose activity change, negative = inhibition, hits mostly inhibitors | 0.46% of 360,000 active; further: potency means the concentration at half of the fitted maximal effect; on the % scale 0 is the no-effect control and ±100 the full control effect; nearly all actives have a fitted effect of over 55% in size
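WRN at 20 nM final was preincubated with compound for 15 min at room temperature; reaction started with 100 nM forked duplex oligonucleotide carrying fluorophore and quencher plus 2 mM ATP (final). Unwinding followed kinetically by red fluorescence (ex 525/em 598 nm).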
PGK inhibitor – T. brucei PGK inhibition. AID 602233. 0.043% of 380,000 active. PGK/GAPDH coupled, Kinase-Glo luminescence, 60 min. P07378. Potency, µM (doses to about 57.5 µM), inactives show at the highest dose activity change, negative = inhibition, most hits filed as inhibitors; further: potency means the concentration at half of the fitted maximal effect; on the % scale 0 is the no-effect control and ±100 the full control effect; nearly all actives have a fitted effect of over 60% in size
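Luminescent ATP detection (Kinase-Glo Plus) follows a 60-minute room-temperature incubation, with wells lacking PGK as controls. Buffer: 100 mM TEA (pH 7.6), 5 mM MgCl2, 0.01% Tween-20. Coupling enzyme GAPDH (100 nM final) supplies unstable 1,3-BPG in-well.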
FEN1 inh-2 – confirmation of human FEN1 inhibitors; shares compounds with FEN1 inh-1; FEN1 flap cleavage, TAMRA/BHQ2 fluorogenic DNA substrate; Potency, µM, most hits filed as inhibitors; 79% of 880 active; AID 720498; further: potency means the concentration at half of the fitted maximal effect; nearly all actives have a fitted effect of over 60% in size
* hit, by the source's call; i = inactive; ? = inconclusive; / = not tested or not shown; [ ] = dose if it differs, or a comment. A selection: hits, their analogues and other compounds. The true share with any hit is near 1.3%. Unless noted, the call rests on the fitted dose curve; in most records, active means well fitted curve in the direction sought with a large enough effect; inconclusive means small, poorly fitted or top-dose-only effect, or another doubt; inactive means no such curve, though single readings can be large; an effect the other way counts as inactive or inconclusive.

SMILES	Pin1 inhibitor	Glioma ERSR ind	PI5P4K alpha inh	FEN1 inh-1	WRN inhibitor	PGK inhibitor	others
CCN(CC)CCNc1ccc(CO)c2sc3ccccc3c(=O)c12	22%	12%	7	32µM*	-16%	1%	FEN1 inh-2=34*
O=S1(=O)N=C(Oc2ccc(Br)cc2)c2ccccc21	-1%	/	/	/	/	/
O=C1NC(=O)/C(=C/c2ccc(-c3cccc([N+](=O)[O-])c3)o2)S1	-3%	1%	-51*	?	32µM*	?	FEN1 inh-2=?
Nc1nc(C23CC4CC(CC(C4)C2)C3)[nH]c(=O)n1	-2%	-1%	0	?	-4%[11.6 µM]	4%	FEN1 inh-2=34*
CSc1nnc(CNC(=O)/C=C/c2ccccc2Cl)n1-c1ccc(F)cc1	/	-1%	/	/	/	/
O=C(N/N=C/c1ccc([N+](=O)[O-])o1)c1ccccc1NS(=O)(=O)c1cccs1	-19%	-3%	-57*	?	-11%[11.6 µM]	-5%
Cc1ccc(S(=O)(=O)Nc2ccccc2NS(=O)(=O)c2ccc(C)cc2)cc1	/	-3%	0	/	4%[57.1 µM]	/
CC(C(=O)Nc1ccc(C(=O)O)c(O)c1)N1C(=O)/C(=C\c2ccco2)SC1=S (stereo not given)	?	-5%	?	3%	40µM*	?
N#C/C(=C(/O)CSc1nnc(Cc2cccs2)n1C1CCCCC1)c1nc2ccccc2[nH]1	27%	10%	-64*	-5%	4%[11.6 µM]	-7%
Cn1nnnc1SCC1=C(C(=O)O)N2C(=O)[C@@H](NC(=O)[C@H](O)c3ccccc3)[C@H]2SC1	3.2µM*	1%	?	?	25µM*	?
Cc1ccc(OCC(=O)N(C)CC(=O)NCc2ccco2)c(Br)c1	?	2%	?	5%	?	?
CC1CCN(C(=O)COC(=O)c2ccc([N+](=O)[O-])o2)CC1	-10%	0%	2	?	-10%[11.6 µM]	0%	FEN1 inh-2=6*
O=C(O)CCNc1ccc(NCCC(=O)O)c2c1C(=O)c1ccccc1C2=O	?	-10%	-68*	18µM*	?	?	FEN1 inh-2=38*
CCCCCCCCCCCCCCCC[n+]1ccc(/C=C/c2c[nH]c3ccccc23)cc1	/	-11%	/	?	/	/
CN=c1scc(C)n1/N=C/c1ccc(O)c(O)c1O	?	-6%	?	79µM*	20µM*	-14%	FEN1 inh-2=34*
CCN(CC)c1ccc(C=C2SC(=S)NC2=O)cc1	?	0%	?	-29%	50µM*	-4%	FEN1 inh-2=?
O=C1C=CC(=O)N1c1ccccc1N1C(=O)C=CC1=O	?	-14%	-89*	?	?	-8%	FEN1 inh-2=?
CCN(C(=O)COC(=O)Cc1coc2cc(C)ccc12)c1c(N)n(Cc2ccccc2)c(=O)[nH]c1=O	16%	-4%	3	-1%	-30%	-2%
Cc1c(C(=O)N/N=C/c2ccc(-c3ccccc3[N+](=O)[O-])o2)sc(N)c1C#N	?	5%	-53*	10%	?	-1%
CC1(C)CC(=O)C(C(c2ccc(F)cc2)C2C(=O)CC(C)(C)CC2=O)C(=O)C1	-4%	-4%	7	-2%	-6%	i
CCn1cc(C(=O)O)c(=O)c2cc(F)c(N/N=C/c3ccccc3)cc21	0%	-1%	2	?	-32%	i	FEN1 inh-2=38*
COc1cc(=O)n2c(c1C(=O)NCc1ccco1)CCN(Cc1c(F)cccc1F)CC2	/	-3%	/	/	/	/
C=CCn1c(SCC(C)=O)nc2scc(-c3ccco3)c2c1=O	-12%	1%	-55*	?	?	-6%
CN(C)CCCNc1cc(-c2ccccc2)nc2cc(-c3cccc(F)c3)nn12	3%	-11%	0	?	-1%[11.6 µM]	-5%	FEN1 inh-2=48*
Cc1ccc(C)c(-n2sc3ccc(F)cc3c2=O)c1	-5%	-11%	-85*	?	2%	i
SMILES	Pin1 inhibitor	Glioma ERSR ind	PI5P4K alpha inh	FEN1 inh-1	WRN inhibitor	PGK inhibitor	others
C/C(=N\OCc1nc2ccccc2c(=O)n1/N=C/c1cc(C)cc([N+](=O)[O-])c1O)c1ccccc1	0%	2%	0	-16%	4%	4%
Nc1cccc2c(O)cc(S(=O)(=O)O)cc12	?	-2%	-88*	8.9µM*	?	18µM*	FEN1 inh-2=43*
CCn1cc(C(=O)NN)c(=O)c2cc(F)c(N3CCOCC3)cc21	-14%	-5%	-5	?	89µM*	-4%
O=C(Cn1cc2ccccc2n1)N1CCOc2ccc(C(O)C3CCCCC3)cc2C1 (stereo not given)	/	1%	/	/	/	/
CCCCCCCCCCCCCCCC[n+]1ccc(/C=C/c2c(C)[nH]c3ccccc23)cc1	/	-8%	/	-30%	/	/
COCCn1c(C)cc(C(=O)COC(=O)c2ccc([N+](=O)[O-])o2)c1C	-2%	2%	-2	?	1%	-8%	FEN1 inh-2=15*
O=C(N/N=C/c1cc(Cl)c(O)c(Cl)c1)c1cc2c(ccc3ccccc32)o1	?	4%	-77*	50µM*	?	-18%	FEN1 inh-2=?
CN=C(c1ccc(C)cc1)n1c(=S)nc(-c2ccc(C)cc2)n(C)c1=S	3%	3%	-1	14%	4%[57.1 µM]	i
C/C=C\C(=O)Nc1cccc(C2=NOC3(C2)C[C@@H](C(N)=O)N(C(=O)c2ccccc2)C3)c1 (stereo not given in full)	-6%	-5%	-3	8%	3%	-9%
c1ccc(CNc2c3ccccc3nc3ccccc23)cc1	1%	-3%	4	?	?	i	FEN1 inh-2=11*
O=C(NC1CC1)[C@@H]1C[C@H](Sc2nc3ccccc3[nH]2)CN1CC1CCCCC1	/	-4%	/	/	/	/
O=C(NC1CC1)c1sc2cc([N+](=O)[O-])ccc2c1Cl	9%	5%	-3	-1%	12%	-12%
COc1ccc2c(c1)N(C)/C(=C/c1cccc[n+]1C)S2	-4%	-4%	-2	20µM*	-1%[11.6 µM]	-2%	FEN1 inh-2=?
Cc1nc2ccccc2c2oc(C(=O)Nc3ccc(C(C)C)cc3)cc12	11%	-3%	12	-16%	-16%	7%
COc1cccc(-c2ccnc(-n3ncc(C(=O)NCC(C)(C)CN(C)C)c3C)n2)c1	/	-2%	/	/	/	/
Cc1ccc(C(=O)Nc2cccc(-c3nc(CNC(=O)[C@@H]4C[C@@H](C)NC(=S)N4)c(C)o3)c2)s1	/	12%	/	/	/	/
CCOC(=O)c1sc2nc3c(SCC(=O)O)cc(C(=O)c4ccccc4O)cn3c(=O)c2c1C	/	-1%	4	?	2%[57.1 µM]	6%
CN(C)CCCNc1c2ccccc2nc2ccccc12	-2%	-8%	-18	11µM*	?	i	FEN1 inh-2=8.5*
